# Assay results taken from article PMC4336329 (PLoS ONE, 2015).
# The whole screen tested about 310,000 compounds, of which about 14,000 (4.5%) showed an effect of 50% or more. The effect is printed as a negative number. The entries come from a sample that favours strong results as a whole.
# Target: human ether-à-go-go-related gene (hERG) potassium channel (human, UniProt Q12809)
# Assay: primary screen, population patch clamp on CHO cells stably expressing hERG; higher = less effect of the substance
# 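Note: peak tail current of the secondary pulse compared with the same well before compound.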
# human ether-à-go-go-related gene (hERG) potassium channel, sequence (Q12809 whole entry, looked up): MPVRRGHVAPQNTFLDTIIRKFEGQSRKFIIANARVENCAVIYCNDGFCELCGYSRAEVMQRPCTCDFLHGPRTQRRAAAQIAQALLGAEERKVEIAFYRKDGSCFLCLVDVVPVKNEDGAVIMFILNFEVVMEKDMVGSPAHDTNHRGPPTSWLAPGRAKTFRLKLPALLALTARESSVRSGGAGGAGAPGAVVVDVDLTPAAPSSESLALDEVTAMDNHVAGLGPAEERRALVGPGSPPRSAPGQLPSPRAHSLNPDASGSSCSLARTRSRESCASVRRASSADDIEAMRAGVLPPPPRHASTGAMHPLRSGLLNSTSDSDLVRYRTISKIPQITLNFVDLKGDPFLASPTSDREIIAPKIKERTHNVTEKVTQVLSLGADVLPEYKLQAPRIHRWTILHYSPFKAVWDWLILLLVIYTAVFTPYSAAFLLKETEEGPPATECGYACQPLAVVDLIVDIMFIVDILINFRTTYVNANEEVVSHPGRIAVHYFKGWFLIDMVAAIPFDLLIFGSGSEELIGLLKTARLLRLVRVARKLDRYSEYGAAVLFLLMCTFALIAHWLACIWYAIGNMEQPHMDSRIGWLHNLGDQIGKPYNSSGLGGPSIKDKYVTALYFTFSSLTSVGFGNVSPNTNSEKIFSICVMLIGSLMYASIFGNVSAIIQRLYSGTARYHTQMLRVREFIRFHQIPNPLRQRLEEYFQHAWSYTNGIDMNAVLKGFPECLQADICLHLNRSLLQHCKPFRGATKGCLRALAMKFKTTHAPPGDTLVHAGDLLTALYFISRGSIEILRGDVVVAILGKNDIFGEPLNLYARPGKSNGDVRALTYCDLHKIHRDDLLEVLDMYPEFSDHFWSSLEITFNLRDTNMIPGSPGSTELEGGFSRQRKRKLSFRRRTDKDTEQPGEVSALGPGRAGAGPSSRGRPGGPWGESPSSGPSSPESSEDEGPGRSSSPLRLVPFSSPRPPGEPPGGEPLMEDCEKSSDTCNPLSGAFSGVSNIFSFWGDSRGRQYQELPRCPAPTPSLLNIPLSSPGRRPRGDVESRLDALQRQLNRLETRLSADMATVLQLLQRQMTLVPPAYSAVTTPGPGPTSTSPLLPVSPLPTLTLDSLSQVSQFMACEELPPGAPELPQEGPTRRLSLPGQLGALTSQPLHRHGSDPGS
row,Compound,"hERG current change (%, negative = inhibition) at 10uM"
1,C=CCN(Cc1nc(-c2ccccc2)no1)C(=O)c1ccoc1C,-4.69%
2,CC(=O)Nc1ccc(NC(=O)CSc2nnc(-c3cccs3)n2N)cc1,1.15%
3,CCOc1ccccc1CN1CCN(Cc2cc3ccccc3[nH]2)CC1CCO (stereo not shown),-59.3%
4,COC(=O)C(NC(=O)c1ccc(Cl)cc1)(Nc1nc(C)cs1)C(F)(F)F (stereo not shown),-8.63%
5,O=C(Nc1cccc(Cl)c1)N(CCN1CCOCC1)Cc1cccc(Cl)c1,-22.1%
6,COC(=O)CCN1CCC(c2cc(-c3cccc(C(F)(F)F)c3)n[nH]2)CC1,-72.2%
7,COc1ccc(OCC(O)CN2CCCC2)cc1 (stereo not shown),15.2%
8,COCC(=O)N(CCc1ccc(OC)cc1)Cc1nc2ccccc2c(=O)[nH]1,-2.83%
9,CN(C)S(=O)(=O)c1cc(S(=O)(=O)N(C)C)c(Cl)cc1N,-8.31%
10,O=C(c1ccccc1)c1ccc(C(=O)N2CCN(c3ccccc3Cl)CC2)cc1,-13.3%
11,COc1cc(/C=N/N(C)C2=NS(=O)(=O)c3ccccc32)cc(OC)c1OC,7.82%
12,COC(CN(C)C(=O)c1cn(C)c2ccc(S(=O)(=O)N(C)C3CCCCC3)cc2c1=O)OC,10.3%
13,CC1CCCCC1NC(=O)CN(C)S(=O)(=O)c1cccc2cccnc12 (stereo not shown),-0.115%
14,O=C(c1cc(-c2ccc(Br)cc2)n[nH]1)N1CCN(C(=O)c2ccccc2Br)CC1,-32.4%
15,O=C(Nc1nccs1)c1ccccn1,-3.04%
16,CCCCCCCNC(=O)C1(CC2CC(c3ccc(Cl)cc3)=NO2)CCN(C(=O)OC(C)(C)C)CC1 (stereo not shown),21.1%
17,CCCc1nc(SCc2ccccc2Cl)n[nH]1,10.7%
18,CN(C)c1ccc(CNC(=O)CN(C)S(=O)(=O)c2ccc3c(c2)c(=O)n(C)c(=O)n3C)cc1,9.67%
19,OCC(Cc1ccccc1)Nc1c2ccccc2nc2ccccc12 (stereo not shown),-71.2%
20,CCn1ccnc1CN(C)Cc1c(C(=O)N2C[C@@H](C)O[C@@H](C)C2)nc2ccc(Cl)cn12,11.6%
21,COc1cc(CC(=O)OCC(=O)Nc2cc([N+](=O)[O-])ccc2Cl)cc(OC)c1OC,-50%
22,Br.Cc1nc(C)c(-c2csc(Nc3cccc(O)c3)n2)s1,6.25%

row,Compound,"hERG current change (%, negative = inhibition) at 10uM"
1,COc1ccc(Nc2cc(C(=O)NCCCN3CCOCC3)c3ccccc3n2)cc1,-26.5%
2,COCCNc1c2c(nc3ccccc13)CCC2.Cl,-58.5%
3,CCc1nnc(NC(=O)C2CCN(C(=O)c3ccco3)CC2)s1,-0.31%
4,CCCCN(C(=O)CSc1nnnn1C)C1CCS(=O)(=O)C1 (stereo not shown),-28.1%
5,C/C(=N\NC(=O)c1ccc(C)cc1)c1c(C)[nH]n(-c2ccccc2)c1=O,14.2%
6,CN(C)CC1CCCCC1OC(=O)c1ccc(Cl)c(Cl)c1.Cl (stereo not shown),-52.1%
7,Cn1c(=O)c2c(nc(NCCCO)n2C/C=C/c2ccccc2)n(C)c1=O,-21%
8,Cc1ccc(Cl)cc1NC(=O)c1cc(NC(=O)C2CCCCC2C(=O)O)ccc1N1CCOCC1 (stereo not shown),-6.57%
9,Cc1ccc(CNc2ccc3c(c2)ncn3C(C)C)cc1,-78.3%
10,COc1ccc(CCC(C)NCc2ccccc2OC)cc1 (stereo not shown),-40.4%
11,CCOC(=O)C(C(=O)Nc1cccc(C)c1)C1CCCCC1 (stereo not shown),-6.99%
12,COC(=O)CC1=C(C(=O)OC)C2(C(=O)N(C)c3ccccc32)C(C#N)=C(N)O1 (stereo not shown),14.7%
13,O=C(O)C[C@H]1c2cc(C(F)(F)F)ccc2S(=O)(=O)N1C1CCCCC1,30.3%
14,COc1ccc(NC(=O)CNC(=O)Cc2cccc3ccccc23)c(OC)c1,2.01%
15,CN(C)S(=O)(=O)c1ccc(S(=O)(=O)N2CCN(CCC#N)CC2)cc1,-1.43%
16,CCOC(=O)c1cnc2ccc(Br)cc2c1NCCCN1CCOCC1,-39%
17,CSc1ncc(CN2CCN(C3CCCC3)C(CCO)C2)cn1 (stereo not shown),-0.478%
18,O=C1CC2(CCCCCC2)Oc2ccccc21,-6.74%
19,O=C(NCCNS(=O)(=O)c1ccc(C(F)(F)F)cc1)N1CCOCC1,6.84%
20,CCCc1cc(=O)oc2cc(C)cc(OC(C)C(=O)NCc3ccccn3)c12 (stereo not shown),-8.3%
21,C/C(=N/NC(=O)CN1CCN(S(=O)(=O)c2ccc(C)cc2)CC1)c1cccc(O)c1,-15%
22,COc1ccc(Cc2nc3ccc(C(=O)N4CCCCC4CCO)cc3o2)cc1 (stereo not shown),4.93%

row,Compound,"hERG current change (%, negative = inhibition) at 10uM"
1,COC(=O)C1=C(C)NC2=C(C(=O)c3ccccc32)C1c1cccc(OC)c1 (stereo not shown),4.97%
2,CCCOc1ccc(NC(=O)CC2C(=O)N(CC)C(=S)N2CCCN2CCN(Cc3ccccc3)CC2)cc1 (stereo not shown),-50.5%
3,O=C(NCCCN1CCN(c2cccc(Cl)c2)CC1)C1(S(=O)(=O)c2ccc(Cl)cc2)CC1,-71%
4,Cc1ccc(OCc2nc(C#N)c(N3CCN(Cc4ccccc4)CC3)o2)cc1,-6.23%
5,O=C(CN1CCC(n2nnc3cc(F)ccc32)CC1)NNC(=O)c1ccccc1,-11.9%
6,COc1ccc(CCNC(=O)c2ccc(N3CCCC3=O)cc2)cc1OC,15.3%
7,CCc1ccc2c(CSc3nnnn3C)cc(=O)oc2c1,-68.1%
8,CCOCc1nnc(NC(=O)CSCc2ccccc2)s1,-1.7%
9,COc1ccc(C(=O)Nc2nc3ccccc3[nH]2)cc1OC,-6.47%
10,COC(=O)c1scc(C)c1-n1ccc(C(=O)C(=O)N(C)C)c1,5.31%
11,O=C1CC(O)(C(F)(F)F)Oc2c1ccc1ccccc21 (stereo not shown),7.95%
12,COc1ccc(-c2cc(C3CCNCC3)[nH]n2)cc1,18.7%
13,CCN(CC)CCNc1nc2c(c(=O)n(C)c(=O)n2C)n1C/C=C(/C)Cl,-58.9%
14,COc1cc(O)c(C(CCN2CCCC(C)C2)c2ccc(N(C)C)cc2)c(OC)c1 (stereo not shown),-29.5%
15,COc1cccc(CN2C(=O)CCC2(C)C(=O)NC2CCCCC2)c1 (stereo not shown),12.9%
16,COc1ccccc1NS(=O)(=O)c1cccc(C(=O)NN)c1,-5.56%
17,Cc1cccc(Nc2nc(NCc3ccco3)c3ccccc3n2)c1.Cl,-12.2%
18,COc1ccc(NC(=O)C2Cc3cccc(OC)c3O/C2=N\O)cc1 (stereo not shown),6.66%
19,CCOC(=O)C1(Cc2ccccc2)CCCN(Cc2ccc(OCC)c(CO)c2)C1 (stereo not shown),-52.3%
20,Cc1c(NC(=O)COC(=O)C2(c3ccccc3F)CCCC2)c(=O)n(-c2ccccc2)n1C,-1.01%
21,CN(CCO)c1nc2c(c(=O)n(Cc3ccc(Cl)cc3)c(=O)n2C)n1C,3.79%
22,Cc1cc(C)nc(/N=C(\N)Nc2ccc(S(=O)(=O)Nc3nccc(C)n3)cc2)n1,19.8%

row,Compound,"hERG current change (%, negative = inhibition) at 10uM"
1,COc1cc(NC(=O)c2cc(C(C)C)on2)c(OC)cc1Cl,3.16%
2,Cc1cccc(-c2nc(S(=O)(=O)c3ccc(F)cc3)c(NCCCN3CCOCC3)o2)c1,-69.4%
3,Cc1nn(-c2ccccc2)c(C)c1NC(=O)COC(=O)CCCOc1ccccc1,6.69%
4,CCc1ccc(OCC(=O)N(CC)CC)cc1,-55%
5,COCCNC(=O)CNC(=S)N(CCCN1CCOCC1)Cc1cccs1,14.1%
6,Cc1ccc(OCc2nc(C#N)c(N3CCCC3)o2)cc1,-62.8%
7,Cc1ccc(C(=O)N/C(=C\c2cccc([N+](=O)[O-])c2)C(=O)OCN2C(=O)c3ccccc3C2=O)cc1,-11%
8,O=C(CCN1C(=O)/C(=C/c2ccccc2F)SC1=S)NCCCn1ccnc1,-38.1%
9,CCN(CC)S(=O)(=O)c1ccc(F)c(C(=O)OC2CC(C)OC2=O)c1 (stereo not shown),-2.4%
10,O=C(OCC(=O)N(CCc1ccccc1)Cc1ccccc1)c1ccccc1[N+](=O)[O-],1.95%
11,C=CCSc1nnc(C)c(/C=C/Nc2ccc(Cl)cc2)n1,-9.44%
12,C/C(=C\c1ccccc1)CN1CCN(Cc2ccc(C)o2)C(CCO)C1 (stereo not shown),-13.4%
13,CC1(C)CC(=O)C=C(N2CCOCC2)C1,15.6%
14,O=C(Nc1c2c(nn1-c1ccc(Cl)cc1)CS(=O)(=O)C2)C1CC1,-26.8%
15,CCOC(=O)C1CCN(c2ccc([N+](=O)[O-])c(C(C)=O)c2)CC1,-11.8%
16,CN(/N=C/c1ccc(C(C)(C)C)cc1)C1=NCCN1,-71.6%
17,Cc1cccnc1NC(=S)NCc1ccco1,-2.97%
18,O=C(Nc1ccc(O)cc1)c1cc(S(=O)(=O)N2CCCC2)ccc1Cl,-14.9%
19,CCNCCC(=O)N1c2ccccc2Sc2ccc(NC(=O)OCC)cc21.Cl,-29.6%
